MCF10A rereplic: inducers of DNA re-replication in MCF 10A breast cells | MCF 10A DNA re-replication, Hoechst nuclear intensity, 48 h | hit rate 2.9% among 350,000 | Potency, µM (series often up to 46.1 µM), most hits filed as activators; also: nearly all actives have a fitted effect of over 50% in size
KB-V1 cytotox: kills drug-selected multidrug resistant KB-V1 cells | KB-V1 MDR cells viability, CellTiter-Glo, 72 h | hit rate 3.4% among 400,000 | Potency, µM (top dose mostly 46.1 µM), actives largely listed as cytotoxic; also: nearly all actives have a fitted effect of over 60% in size
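KB-V1, DMEM (no phenol red) + 10% FBS; cpd pin-transferred, titration series; 72 h, 37 degrees C; CellTiter-Glo, luminescence. Data normalized, curve-fit.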
KB-3-1 tox: kills parental KB-3-1 adenocarcinoma cells; hit rate 1.4% among 400,000; KB-3-1 viability, CellTiter-Glo ATP luminescence, 72 h; Potency, µM (highest dose often 46.1 µM), usual class: cytotoxic; also: nearly all actives have a fitted effect of over 60% in size
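Cytotoxicity in the drug-sensitive parental line KB-3-1 was scored as loss of CellTiter-Glo luminescence following 72 h incubation with compound. Values come from curve fitting of normalized concentration-response data.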
SW480 rereplic: DNA re-replication induction in SW480 cells; SW480 DNA re-replication, Hoechst DNA content imaging, 48 h; Potency, µM (titrated, usually from 46.1 µM), actives largely listed as activators; hit rate 1.8% among 340,000; also: nearly all actives have a fitted effect of over 55% in size
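Treated cells incubate 48 hr (37 C, 5% CO2), are stained 40 min with Hoechst, and nuclear fluorescence is enumerated; a rise in nuclei with high DNA signal marks re-replication.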
KCNH2 WT inh: inhibitors of human wildtype KCNH2 potassium channel | Q12809 | U2OS, BacMam KCNH2, thallium flux FluxOr; active compounds read low | activity change, % at 1.84 µM | hit rate 0.37% among 340,000;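 active = maximum activity change below -70%; inconclusive = maximum activity change between -70% and -50%; inactive = maximum activity change above -50%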
Target sequence (Q12809 whole entry, looked up): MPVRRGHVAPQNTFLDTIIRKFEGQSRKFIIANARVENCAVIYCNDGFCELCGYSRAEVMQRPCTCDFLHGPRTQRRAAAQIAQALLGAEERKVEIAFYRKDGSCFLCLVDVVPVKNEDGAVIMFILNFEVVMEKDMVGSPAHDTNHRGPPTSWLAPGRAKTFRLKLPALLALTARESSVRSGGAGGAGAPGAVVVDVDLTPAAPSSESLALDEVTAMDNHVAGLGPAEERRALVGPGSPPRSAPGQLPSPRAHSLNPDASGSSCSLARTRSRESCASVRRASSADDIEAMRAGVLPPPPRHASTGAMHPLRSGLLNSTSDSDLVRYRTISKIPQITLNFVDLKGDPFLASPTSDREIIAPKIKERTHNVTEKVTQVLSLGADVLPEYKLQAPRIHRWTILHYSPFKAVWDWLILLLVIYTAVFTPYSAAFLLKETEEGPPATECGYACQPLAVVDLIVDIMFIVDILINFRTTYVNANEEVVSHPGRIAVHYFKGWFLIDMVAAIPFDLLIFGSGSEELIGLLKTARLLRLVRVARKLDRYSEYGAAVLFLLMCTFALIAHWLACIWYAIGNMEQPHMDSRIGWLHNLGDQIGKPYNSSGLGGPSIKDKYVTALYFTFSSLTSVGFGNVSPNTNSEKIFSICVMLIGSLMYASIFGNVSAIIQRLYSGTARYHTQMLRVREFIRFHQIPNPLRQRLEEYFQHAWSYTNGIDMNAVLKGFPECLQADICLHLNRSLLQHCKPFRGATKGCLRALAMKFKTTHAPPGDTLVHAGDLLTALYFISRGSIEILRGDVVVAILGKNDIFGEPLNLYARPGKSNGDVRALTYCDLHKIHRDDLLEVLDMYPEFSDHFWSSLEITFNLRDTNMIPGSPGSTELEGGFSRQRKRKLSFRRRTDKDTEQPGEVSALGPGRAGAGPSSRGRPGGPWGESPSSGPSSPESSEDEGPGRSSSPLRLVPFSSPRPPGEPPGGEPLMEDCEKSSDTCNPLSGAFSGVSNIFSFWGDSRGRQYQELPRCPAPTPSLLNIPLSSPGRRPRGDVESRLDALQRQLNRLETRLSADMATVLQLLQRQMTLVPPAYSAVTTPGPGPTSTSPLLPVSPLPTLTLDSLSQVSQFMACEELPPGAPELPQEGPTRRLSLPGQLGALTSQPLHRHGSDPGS
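U2OS cells transduced with wild-type KCNH2 virus are loaded with FluxOr dye for 45 min, and thallium flux is measured in kinetic reads before and after stimulation buffer. Rate constants are normalized to DMSO controls.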
KCNH2 3.1 block: blocks the human KCNH2 3.1 channel isoform; hit rate 0.95% among 340,000; activity change, % (tested at about 1.8 µM); U2OS KCNH2 3.1, thallium flux FluxOr; active compounds read low; AID 720553;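 active = maximum activity change below -70%; inconclusive = maximum activity change from -70% to -50%; inactive = maximum activity change above -50%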;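 also: thallium influx rate constant from kinetic fluorescence after stimulation buffer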
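U2OS cells transduced with KCNH2 3.1 mutant virus (1.77 x 10^8 /mL, 4 h), plated overnight at 37 C, loaded 45 min with FluxOr dye plus Red40 quencher. Thallium flux rate constant from kinetic reads after stimulation buffer, normalised to controls.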
Each line names hits and unclear results; the compound was inactive in the other large screens. Most compounds without a hit are left out; they make up all but 7.6% or so of the library. Unless noted, calls follow the shape of the dose curve; as a rule, active = well fitted curve in the direction sought with a large enough effect; inconclusive = small, poorly fitted or top-dose-only effect, or another doubt; inactive = no such curve, though single readings can be large; an effect the other way counts as inactive or inconclusive.

CCOc1ccc(CNc2ccc3c(c2)ncn3C(C)(C)C)cc1	KCNH2 3.1 block -110
C=CC[C@H](CC(=O)N(CCO)Cc1ccccc1)C(=O)NC[C@H](OC(=O)[C@@H](CC=C)Cc1ccc(F)cc1)c1ccccc1	MCF10A rereplic inconclusive, KB-V1 cytotox inconclusive, KB-3-1 tox inconclusive
COc1ccccc1/C=N/NC(=O)c1nnn(-c2nonc2N)c1-c1cccs1	SW480 rereplic 23µM
COc1ccc(CCNC(=O)CSc2ccc(NC(C)=O)cc2)cc1OC	none
O=c1n(CC2CO2)c(=O)n(CC2CO2)c(=O)n1CC1CO1 (stereo not given)	MCF10A rereplic 1.84µM, KB-3-1 tox inconclusive, SW480 rereplic 9.2µM
Cc1ccc(C(=O)NCc2ccc3c(c2)OCO3)cc1S(=O)(=O)N1CCCCC1	KCNH2 WT inh -91
Cc1cc(C(=O)Nc2sc3c(c2C#N)CCC(C)C3)no1 (stereo not given)	MCF10A rereplic 9.2µM, KB-V1 cytotox 12µM, KB-3-1 tox inconclusive, SW480 rereplic inconclusive
CCN(CC)C(=O)CN1C(=O)C2(OCC(C)(C)CO2)c2ccccc21	KB-V1 cytotox 16µM
N#Cc1c(N)n(-c2cccc(Cl)c2)c2nc3ccccc3nc12	none (no result: MCF10A rereplic, SW480 rereplic, KCNH2 WT inh, KCNH2 3.1 block)
COc1cc(OC)cc(C(=O)Nc2sc3c(c2C(N)=O)CCC3)c1	MCF10A rereplic 0.581µM, SW480 rereplic inconclusive
CCC(C)c1ccc(NC(=O)Nc2cnccn2)cc1 (stereo not given)	MCF10A rereplic 5.8µM, KB-V1 cytotox inconclusive, KB-3-1 tox 3.3µM, SW480 rereplic 3.3µM, KCNH2 WT inh -281
Cc1cc(/C=C2\Sc3ccccc3N2C)cc(C)[n+]1CC1CCCO1 (stereo not given)	MCF10A rereplic inconclusive, KB-3-1 tox 0.651µM, SW480 rereplic 9.2µM
COC(=O)[C@]12CCCCC=C1N(Cc1ccc3c(c1)OCO3)C(=O)[C@H](CC(=O)NCc1ccccc1)C2	KB-V1 cytotox inconclusive (no result: MCF10A rereplic, SW480 rereplic, KCNH2 WT inh, KCNH2 3.1 block)
N#CCC(=O)Nc1ncc(Cc2ccccc2Cl)s1	MCF10A rereplic 14.6µM, SW480 rereplic inconclusive
CCOC(=O)Cc1csc(NC(=O)CCN2C(=O)c3ccccc3C2=O)n1	SW480 rereplic inconclusive, KCNH2 3.1 block -213
COc1ccc(/C=C/c2c(-c3ccc(OC)cc3)oc(=O)c3cc(OC)c(OC)cc23)cc1	none
O=C(Nc1nc(-c2ccccc2)cs1)C1CCCN(S(=O)(=O)c2ccccc2)C1 (stereo not given)	MCF10A rereplic 8.2µM, KB-V1 cytotox inconclusive, SW480 rereplic inconclusive
COc1cccc(-n2cc(CN(C)Cc3nc(Cc4cccc(F)c4)no3)cn2)c1	none
CCOC(=O)[C@]12CCC=C1N(Cc1ccco1)C(=O)[C@H](CC(=O)N1CCN(C(=O)C3CC3)CC1)C2	none (no result: MCF10A rereplic, SW480 rereplic, KCNH2 WT inh, KCNH2 3.1 block)
O=S(=O)(Nc1cccc(-c2cn3cccnc3n2)c1)c1ccc(-c2ccccc2)cc1	none
COCCCNCC(=O)Nc1ccc(OC(F)(F)F)cc1	MCF10A rereplic inconclusive, SW480 rereplic inconclusive
Cc1occc1-c1nnc(SC(C)C(=O)Nc2ccccc2F)o1 (stereo not given)	KB-V1 cytotox 10µM, KB-3-1 tox inconclusive
Cc1ncc(CO)c(/C=N/NC(=S)Nc2ccc(C(C)C)cc2)c1O	KB-3-1 tox inconclusive, SW480 rereplic 2.91µM
COc1ccc(CCN(C)C(=S)Nc2ccc(SC(F)F)cc2)cc1OC	MCF10A rereplic inconclusive, KB-V1 cytotox inconclusive, SW480 rereplic inconclusive
CC(=O)N1N=C(c2ccccc2)CC1c1cn(C)c2ccccc12 (stereo not given)	KB-V1 cytotox 23µM
COc1cc(OC)c(C(=O)OCC(=O)NC23CC4CC(CC(C4)C2)C3)cc1OC	KB-V1 cytotox 8.2µM
Cc1ccc(-c2nc(N=Nc3ccc(O)cc3)n[nH]2)cc1	MCF10A rereplic inconclusive, KB-V1 cytotox 13µM
Cc1ccc(C(=C2C3C=CC2C2C(=O)NC(=O)C32)c2ccc(C)cc2)cc1 (stereo not given)	MCF10A rereplic inconclusive, KB-V1 cytotox 15µM, KB-3-1 tox inconclusive
O=C1C(NS(=O)(=O)c2cccs2)=C(N2CCN(Cc3ccccc3)CC2)C(=O)c2ccccc21	KB-V1 cytotox 23.1µM
Cc1ccccc1OC(C)C(=O)NCCNC(=O)C(C)Oc1ccccc1C (stereo not given)	none (no result: MCF10A rereplic, SW480 rereplic, KCNH2 WT inh, KCNH2 3.1 block)
Cc1ccccc1-n1nc2c(c1NC(=O)c1ccc(Br)o1)CSC2	KB-V1 cytotox 13µM
Cc1cc(C)cc(NC(=S)N2CCC(NC(=O)C3CC3)CC2)c1	KCNH2 WT inh -95.4
CC(=O)N/N=C/c1cc(C(C)(C)C)cc(/C=N/NC(C)=O)c1O	MCF10A rereplic 14.6µM, KB-V1 cytotox inconclusive, SW480 rereplic 3.26µM
COc1cc(OC)c(C(=O)OCC(=O)NC2CCCC2)cc1OC	none
CCCC(=O)Nc1nn(C)c2nc3c(C)cccc3cc12	MCF10A rereplic inconclusive, SW480 rereplic inconclusive
CCCCN(C)CCNC(=O)c1nn(-c2ccc(OC)c(Cl)c2)c(=O)c2c1c1ccccc1n2C	none (no result: MCF10A rereplic, SW480 rereplic, KCNH2 WT inh, KCNH2 3.1 block)
CCOc1ccc(C(C)=O)cc1COc1cccnc1[N+](=O)[O-]	MCF10A rereplic inconclusive, KB-V1 cytotox 12µM, KB-3-1 tox inconclusive, SW480 rereplic 21µM
COc1ccccc1OCC(=O)N(Cc1nc(-c2ccccc2)no1)C1CCCCC1	KB-V1 cytotox 16µM, KB-3-1 tox inconclusive
C[n+]1ccc(/C=C/c2cc[n+](C)c3ccccc23)c2ccccc21	KB-3-1 tox inconclusive (no result: MCF10A rereplic, SW480 rereplic, KCNH2 WT inh, KCNH2 3.1 block)
CC1CC(C)CN(C(C)C(=O)Nc2cc(S(=O)(=O)N3CCCCC3)ccc2Cl)C1 (stereo not given)	none
CCOC(=O)/C=C(C)\C=C\c1c[nH]c2ccccc12	none
O=C(NCCCN1CCN(CCCNC(=O)c2cccc([N+](=O)[O-])c2)CC1)c1cccc([N+](=O)[O-])c1	KCNH2 3.1 block -81
CC(C)c1ccc(/C=c2\sc3n(c2=O)C(N)=C(C#N)C(c2ccc(C(C)C)cc2)C=3C(N)=O)cc1 (stereo not given)	MCF10A rereplic 1.3µM, KB-3-1 tox inconclusive, SW480 rereplic inconclusive
CCc1cc2cc(C(=O)N3CCN(Cc4ccccc4)CC3)sc2s1	MCF10A rereplic inconclusive, KB-V1 cytotox 15µM, KB-3-1 tox 21µM
O=C(CCc1c[nH]c2ccccc12)OCC(=O)N1CCN(S(=O)(=O)c2ccccc2)CC1	KCNH2 WT inh -101.0
CCOC(=O)c1c(NC(=O)COC(=O)CCOc2ccc(C)cc2)sc(C(=O)N(C)C)c1C	none
CC(C)(C)OC(=O)N1CCC(NC(=O)c2[nH]cnc2C(=O)Nc2ccccc2F)CC1	none (no result: MCF10A rereplic, SW480 rereplic)
CCN([C@H](CO)CC(C)C)S(=O)(=O)c1ccccc1	none
CCOC(=O)C1=C(C)N(c2ccc(OCC)cc2)C(=O)/C1=C\c1ccco1	MCF10A rereplic 16µM
COCCCNC(=O)c1c(N)n(-c2ccc3c(c2)OCO3)c2nc3ccccc3nc12	MCF10A rereplic 10µM, SW480 rereplic 6.51µM
CCC(C)N(C(=O)CSc1nc(-c2cccs2)nc2ccccc12)C1CCS(=O)(=O)C1 (stereo not given)	MCF10A rereplic inconclusive, KB-V1 cytotox 1.46µM, SW480 rereplic inconclusive
Cc1ccc(OCC(=O)Nc2cccc(-c3nc4ccccc4s3)c2)cc1	none (no result: MCF10A rereplic, SW480 rereplic, KCNH2 WT inh, KCNH2 3.1 block)
CCOC(=O)Cc1csc(NC(=O)CCCN2C(=O)c3ccccc3C2=O)n1	none
COC(=O)C(Cc1ccccc1)NC(=O)C(CC(C)C)NC(=O)OC(C)(C)C (stereo not given)	none

Bioassay records deposited in PubChem BioAssay by National Center for Advancing Translational Sciences (NCATS).
